# Assay outcomes from PubChem BioAssay.
# FMDV antiviral: blocks foot and mouth disease virus | FMDV antiviral cell-based qHTS | Potency, µM (highest dose often 57.9 µM), for inactives: at the top dose activity change, negative = inhibition, usual class: inhibitors | actives 1.2% (n = 410,000) | AID 1159524; calls by dose curve; tested in HEK293T cells; further: read-out not given here; potency means the concentration at half of the fitted maximal effect; nearly all actives have a fitted effect of over 45% in size
# HCMV inh: blocks human cytomegalovirus replication | actives 4.5% (n = 410,000) | activity change, negative = inhibition, % at 57.5 µM | HFF cells, HCMV-luciferase reporter, 72 h; stronger effect = lower value; in the data active means activity change below about -60%; inconclusive means no clear call, values can overlap the other calls; inactive means above about -39%
#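 After 16 h attachment at 37C, HFF cells received test compound and HCMV-luciferase (1 PFU/cell); reporter luminescence read 72 h later, data normalized against buffer-only and known inhibitor Salinomycin.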
# MARV entry inh: Marburg virus entry inhibition; Marburg virus pseudotyped entry inhibition, cell reporter; Potency, µM (highest dose often 37.8 µM), for inactives: at the highest dose activity change, negative = inhibition, hits mostly inhibitors; actives 1.8% (n = 300,000); calls by dose curve; tested in HEK293 cells; further: potency means the concentration at half of the fitted maximal effect
# Lassa entry inh: inhibitors of Lassa virus binding or cell entry; Lassa virus pseudotype entry inhibition, cell reporter; Potency, µM (titrated, usually from 37.9 µM), for inactives: top-dose activity change, negative = inhibition, hits mostly inhibitors; actives 1.2% (n = 300,000); AID 540256; calls by dose curve; tested in HEK293 cells; further: potency means the concentration at half of the fitted maximal effect; nearly all actives have a fitted effect of over 50% in size
# Vaccinia Venus: vaccinia inhibition (Venus reporter); Potency, µM (series often up to 36.5 µM), without a hit: at the highest dose activity change, negative = inhibition, most hits filed as inhibitors; actives 0.46% (n = 330,000); Vaccinia virus Venus reporter expression, fluorescence; calls by dose curve; tested in A549 cells; further: potency means the concentration at half of the fitted maximal effect; nearly all actives have a fitted effect of over 30% in size
# Vaccinia mCherry: vaccinia inhibition (mCherry reporter); Vaccinia virus mCherry reporter infection, fluorescence; Potency, µM (highest dose often 36.5 µM), inactives show top-dose activity change, negative = inhibition, hits mostly inhibitors; actives 0.63% (n = 310,000); AID 720579; calls by dose curve; tested in A549 cells; further: potency means the concentration at half of the fitted maximal effect; nearly all actives have a fitted effect of over 35% in size
# The depositor's hits bear a star; i = inactive; ? = inconclusive; · = not tested or not shown; + = active, no number; ! = a repeat was not active; [ ] = another dose, or the depositor's remark. Shown are actives, neighbours in structure and some others; about 6.5% of the full set was active somewhere. On the % scale 0 is the no-effect control and ±100 the full control effect.
SMILES,FMDV antiviral,HCMV inh,MARV entry inh,Lassa entry inh,Vaccinia Venus,Vaccinia mCherry
CC1=C(C(=O)N(C(C)C)C(C)C)CC(CC(=O)NC(c2ccccc2)c2ccccc2)C(=O)N1Cc1ccc(F)cc1 (centres undefined),-22.5%,-19.4,·,·,-11.8%,i
O=c1oc2c3c4c(cc2c2c1CCC2)OCCN4CCC3,-22.2%,-67.8*,2.2%,-5.0%,?,?
C=C(C)COc1ccc(-c2[nH]ncc2-c2ccc(OC)c(OC)c2)c(O)c1,?,?,1.58µM*,1.26µM*,10µM*,·
COc1cccc(CNC(=O)Cn2nc(N3CCN(c4ccccc4OC)CC3)ccc2=O)c1,0.0%,-3.3,·,2.7%[46.1 µM],-10.4%,-17.0%
Cc1ccc(-c2nnc(SCC(=O)N/N=C/c3ccc(C)s3)n2-c2ccc(C)cc2)cc1,-6.2%,-63.2*,?,?,-11.8%,-19.0%
c1ccc(CNc2c3c(nc4ccccc24)CCC3)cc1,?,?,?,?,-22.1%,-1.6%
CC(C)c1ccc(NC2(C#N)C(=O)Nc3ccccc32)cc1 (centres undefined),1.0%,-71.7*,3.9%,8.9%,9.4%,·
O=[N+]([O-])c1ccc2c(c1)oc1ccccc12,-13.1%,-93.3*,-16.5%,-5.3%,·,·
CCCCNC(=O)C1(C)CCN1C(=O)c1cccnc1Oc1ccccc1 (centres undefined),-4.1%,35.3,·,·,-9.1%,23.0%
O=C(NCCCN1CCCC1=O)Nc1ccccc1F,27.8%,-28.6,·,·,·,·
COc1ccc(C(=O)N2CCCCCC2)cc1OC1CCN(C(C)=O)CC1,-7.5%,-78.3*,6.7%,0.1%,-4.1%,-14.8%
CCn1nc(C(=O)O)c(=O)c2c1CC1=C(C2)OCO1,·,·,4.9%,·,·,·
COc1cccc(N=Nc2ccc3ccccc3c2O)c1,-58.6%,34.2,·,·,·,·
COc1ccc(/C=C/C(=O)C23CC4CC(CC(C4)C2)C3)cc1CN1CCOCC1,?,-81.6*,?,?,-25.7%,-24.4%
Cc1ccc(/C=N/NC(=O)c2c(-c3ccccc3)noc2C)o1,-13.2%,?,18.8%,5.2%,-3.2%,-12.5%
Cc1cc(OC(=O)c2ccco2)c2c3c(c(=O)oc2c1)CCCC3,?,-66.7*,11.2µM*,?,11.7%,i
CCN1C(=O)[C@@H]2[C@H]3[C@H](O)[C@H](O)CC(=NO[C@@H](C)c4cc(-c5c(C)cc(C)cc5C)no4)[C@@H]3CC[C@H]2C1=O,·,·,-12.7%[14.2 µM],·,·,·
C=CCN(C)C1=NC(c2ccccc2)C(C(=O)OC)=C(C)N1CCOC (centres undefined),·,·,3.8%[14.2 µM],·,·,·
O=c1[nH][nH]c2c([N+](=O)[O-])ccc(F)c12,·,-61.5*,·,·,·,·
CCC(C)NCCCOc1cc(Cl)ccc1Cl (centres undefined),-21.4%,93.0,?,?,-21.3%,-22.9%
COc1ccc(NC(=O)c2c(NC(=O)C(F)(F)F)sc3c2CCCCC3)cc1,-12.6%,-23.4,·,3.16µM*,-1.8%,-12.8%
CC(C)(C)NC(=O)NC(=O)COC(=O)c1cccc(NS(=O)(=O)c2ccc(F)c(F)c2)c1,-19.4%,36.8,?,10µM*,-26.8%,i
CCCCN(C(=O)c1ccc(C)cc1)c1c(N)n(CCC)c(=O)[nH]c1=O,-7.9%,2.0,?,4.1%,-0.1%,-3.3%
COc1ccc(C(=O)Nc2ccc(N3CCCC3)cc2)cc1,17.5%,34.3,-15.3%,4.8%,-10.2%,i
Cc1ccc(-n2c(=O)c3c(c4cc(C)ccc4n3C)n(CC(=O)Nc3ccc(F)cc3)c2=O)cc1,-1.4%,-75.1*,·,-6.2%[46.1 µM],-20.0%,-23.6%
SMILES,FMDV antiviral,HCMV inh,MARV entry inh,Lassa entry inh,Vaccinia Venus,Vaccinia mCherry
COc1ccccc1N1CCN(C2C(=O)Nc3ccccc3-n3nnnc32)CC1 (centres undefined),-3.4%,7.3,·,·,-26.8%,i
COc1ccccc1NC(=O)c1ccc([N+](=O)[O-])o1,-25.6%,-62.7*,·,·,·,·
Cc1cc2c(N=O)c(NO)ccc2[nH]1,-2.2%,·,1.41µM*,?,?,?
COc1ccccc1CN1CC(C(=O)NCc2nccn2C)CCC1=O (centres undefined),-1.9%,-37.1,·,·,·,·
O=C1C(Cl)=C(NCCc2ccccc2)C(=O)c2ccccc21,-17.1%,-64.0*,?,?,25.4%,-23.2%
COc1ccccc1-c1cc(C(=O)N/N=C/c2sccc2C)c2ccccc2n1,?,?,12.6µM*,?,-8.8%,·
Cc1nn(-c2ccccc2)c(N2CCCC2)c1/C=N/NC(=O)c1cccc(S(=O)(=O)Nc2ccc(Cl)cc2)c1,-4.3%,-15.9,?,?,?,-13.4%
CN1CCN(C(=O)c2ccc3c(=O)n(Cc4ccc5c(c4)OCO5)c(=S)[nH]c3c2)CC1,·,·,·,·,-9.5%,-17.2%
COc1cccc(Nc2nc(-c3sc(NC(=O)c4ccccc4)nc3C)cs2)c1,-18.4%,-60.6*,·,·,?,-26.8%
COc1ccccc1Nc1nnc(SCC(=O)c2c(N)n(C3CC3)c(=O)[nH]c2=O)s1,-13.5%,-39.6,1.2%[46.1 µM],-25.7%[46.1 µM],-2.7%,i
CN(C)CCN(C)Cc1ccccc1Sc1cccc2ccccc12,?,-75.4*,?,?,?,12.6µM*
CC(=O)c1ccc(S(=O)(=O)N2CCN(c3ccnc4cc(Cl)ccc34)CC2)cc1,?,-69.9*,·,·,-23.9%,-29.7%
CC(C)(C)c1ccc(C(=O)OCC(=O)Nc2cccc(S(=O)(=O)NC3=NCCC3)c2)cc1,-3.4%,-9.1,·,·,-14.5%,-3.3%
CC1(C)Cc2c(sc3[nH]c(=S)n(Cc4ccccc4)c(=O)c23)CO1,·,6.6,?,6.51µM*,-14.4%,-3.2%
c1ccc(OCc2noc(CN3CCC(C4CCCCC4)C3)n2)cc1 (centres undefined),-15.5%,-61.5*,·,·,·,·
COc1ccccc1NC(=O)c1cc2c(-c3ccccc3)nn(-c3ccccc3)c2s1,-21.9%,-61.3*,16.4%[46.1 µM],-19.9%[46.1 µM],-5.6%,-11.6%
Cc1cc(N2CCN(C/C=C/c3ccccc3)CC2)n2ncnc2n1,·,-91.3*,?,?,-11.7%,i
Cc1cccc(C(=O)Nc2nnc(-c3ccncc3)o2)c1,13.4%,19.0,?,-0.2%[46.1 µM],-4.6%,-5.5%
CCn1nc(C(=O)NCC(c2cccs2)N2CCOCC2)c2ccccc2c1=O (centres undefined),0.0%,-27.9,-9.4%,?,-19.9%,-10.7%
CC1=C([N+](=O)[O-])C(c2cccc(Br)c2)C2=C(N1)c1ccccc1C2=O (centres undefined),?,-89.7*,1.3µM*,?,·,·
O=C(CC(=O)Nc1cccc(F)c1)Nc1cccc(F)c1,67.2%,52.1,1.6%,0.1%,-6.9%,i
CCOc1c2c(c(-c3ccc4c(c3)OCO4)c3cc(OC)c(OC)cc13)C(=O)OC2,·,·,·,·,3.98µM*,?
COc1ccc(/C=C/C(=O)c2c(O)c(OC)c3occc3c2OC)cc1OC,·,·,·,·,-23.3%,-12.4%
COc1cc(/C=C2/C(=O)ON=C2c2ccccc2)ccc1O,?,2.0,-3.6%,0.1%,-7.1%,-4.4%
CCCn1c(C)nc2c(c1=O)c1nc3ccccc3nc1n2CCC1=CCCCC1,?,3.7,23.1µM*,?,·,·
CCC(Sc1nnc2c3ccccc3n(CC)c2n1)C(=O)Nc1ccc(NC(C)=O)cc1 (centres undefined),-15.5%,-37.4,3.55µM*,-17.7%[46.1 µM],-5.8%[7.34 µM],i[7.34 µM]
